Assay results from PubChem BioAssay (NCATS).
Records with an inconclusive call do not appear. A call without a number means that no potency is given here. A number with no mark means an inactive call. The source made the active and inactive calls. Calls follow the shape of the dose curve; as a rule, active = well fitted curve in the direction sought with a large enough effect; inconclusive = small, poorly fitted or top-dose-only effect, or another doubt; inactive = no such curve, though single readings can be large; an effect the other way counts as inactive or inconclusive.

Target: Protein phosphatase 1D (Homo sapiens) (UniProt O15297)
Sequence (O15297 whole entry, looked up): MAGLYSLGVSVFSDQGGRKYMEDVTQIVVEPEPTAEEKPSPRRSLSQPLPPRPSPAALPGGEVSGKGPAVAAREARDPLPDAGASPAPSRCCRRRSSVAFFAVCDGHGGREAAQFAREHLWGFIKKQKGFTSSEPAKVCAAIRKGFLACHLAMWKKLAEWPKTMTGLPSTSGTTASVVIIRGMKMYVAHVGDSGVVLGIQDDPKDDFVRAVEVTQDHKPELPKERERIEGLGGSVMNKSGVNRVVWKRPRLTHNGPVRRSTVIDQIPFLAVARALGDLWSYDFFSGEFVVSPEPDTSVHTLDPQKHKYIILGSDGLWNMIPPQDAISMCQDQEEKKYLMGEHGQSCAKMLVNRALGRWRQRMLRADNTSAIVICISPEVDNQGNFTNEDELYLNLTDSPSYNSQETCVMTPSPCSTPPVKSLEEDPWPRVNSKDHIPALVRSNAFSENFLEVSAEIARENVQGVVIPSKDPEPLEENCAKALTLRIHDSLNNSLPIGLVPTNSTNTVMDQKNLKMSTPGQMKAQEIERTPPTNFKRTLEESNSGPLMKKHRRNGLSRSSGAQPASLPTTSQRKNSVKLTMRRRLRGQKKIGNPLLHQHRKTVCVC
Assay: RapidFire Mass Spectrometry qHTS Assay for Modulators of WT P53-Induced Phosphatase 1 (WIP1) (AID 1347424);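 also: amount of dephosphorylated VEPPL-S-QETFS peptide product formed by WIP1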
Settings: WIP1 dephosphorylation of phosphopeptide, RapidFire MS; series mostly up to 63 µM
In short: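 Mass-spectrometric measurement of dephosphorylated peptide after a 5 min room-temperature reaction of 10 nM WIP1 with 2 uM phosphopeptide, following 1 h compound preincubation in 30 mM MgCl2 buffer.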

Compound | outcome
Cc1cccc(Nc2ccncc2S(=O)(=O)NC(=O)NC(C)C)c1 | inactive
Cc1ncc([N+](=O)[O-])n1CCO | inactive
CC1=CC(=O)c2ccccc2C1=O | inactive
Cn1c(=O)c2c(ncn2CC(O)CO)n(C)c1=O (centres undefined) | inactive
CNNCc1ccc(C(=O)NC(C)C)cc1 | inactive
COC(=O)Nc1nc2ccc(S(=O)c3ccccc3)cc2[nH]1 (centres undefined) | inactive
CO[C@@]12[C@H](COC(N)=O)C3=C(C(=O)C(C)=C(N)C3=O)N1C[C@@H]1N[C@@H]12 | inactive
C1CCC(C(CC2CCCCN2)C2CCCCC2)CC1 (centres undefined) | inactive
O[C@@H](CNC[C@H](O)[C@H]1CCc2cc(F)ccc2O1)[C@@H]1CCc2cc(F)ccc2O1 | inactive
CCCN[C@H]1CCc2nc(N)sc2C1 | inactive
CNCC[C@H](Oc1cccc2ccccc12)c1cccs1 | inactive
CCn1cc(C(=O)O)c(=O)c2cc(F)c(N3CCN(C)CC3)cc21 | inactive
O=C(O)c1cccnc1 | inactive
CCOC(=O)[C@H](CCc1ccccc1)N[C@H]1CCc2ccccc2N(CC(=O)O)C1=O | inactive
O=S(=O)(c1cccc2cnccc12)N1CCCNCC1 | inactive
CN1CCN(c2c(F)cc3c(=O)c(C(=O)O)cn(CCF)c3c2F)CC1 | inactive
COc1ccc2c(c1)c(CC(=O)OCC(=O)O)c(C)n2C(=O)c1ccc(Cl)cc1 | inactive
Cc1cccc(N(C)C(=S)Oc2ccc3ccccc3c2)c1 | inactive
NC(=O)N1c2ccccc2CC(=O)c2ccccc21 | inactive
CN1CCCC(n2nc(Cc3ccc(Cl)cc3)c3ccccc3c2=O)CC1 (centres undefined) | inactive
COc1ccc2cc3[n+](cc2c1OC)CCc1cc2c(cc1-3)OCO2 | inactive
O=S(=O)(O)CCS | inactive

Target: Protein phosphatase 1D (Homo sapiens) (UniProt O15297)
Assay: Rhodamine-PBP qHTS Assay for Modulators of WT P53-Induced Phosphatase 1 (WIP1) (AID 1347425)
Settings: recombinant WIP1, Rhodamine-PBP phosphate fluorescence, real-time; series mostly up to 57.5 µM
In short: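 Read-out: Rhodamine-PBP fluorescence (ex 525/em 598 nm) for released Pi, read each minute for 11 min after adding 10 uM VEPPL-pS-QETFS; signal taken as f1 minus pre-substrate f0. Enzyme 5 nM WIP1 with 1 hr room-temperature compound preincubation.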

Compound | outcome | activity change, negative = inhibition
CCOC(=O)[C@H](CCc1ccccc1)N[C@H]1CS[C@H](c2cccs2)CN(CC(=O)O)C1=O | inactive | 
CC(C)OC(=O)OCOP(=O)(CO[C@H](C)Cn1cnc2c(N)ncnc21)OCOC(=O)OC(C)C | inactive | 
COc1nc(N)nc2c1ncn2[C@@H]1O[C@H](CO)[C@@H](O)[C@@H]1O | inactive | 
COc1ccc(C(=O)CC(=O)c2ccc(C(C)(C)C)cc2)cc1 | inactive | 
Cc1cccc(Nc2ccncc2S(=O)(=O)NC(=O)NC(C)C)c1 | inactive | 
Cc1ncc([N+](=O)[O-])n1CCO | inactive | 
CC1=CC(=O)c2ccccc2C1=O | inactive | 
COC(=O)Nc1nc2ccc(Sc3ccccc3)cc2[nH]1 | inactive | 
COc1cc(NS(=O)(=O)c2ccc(N)cc2)nc(OC)n1 | inactive | 
COc1cnc(NS(=O)(=O)c2ccc(N)cc2)nc1 | inactive | 
Cn1c(=O)c2c(ncn2CC(O)CO)n(C)c1=O (centres undefined) | inactive | 
CNNCc1ccc(C(=O)NC(C)C)cc1 | inactive | 
COC(=O)Nc1nc2ccc(S(=O)c3ccccc3)cc2[nH]1 (centres undefined) | inactive | 
CO[C@@]12[C@H](COC(N)=O)C3=C(C(=O)C(C)=C(N)C3=O)N1C[C@@H]1N[C@@H]12 | inactive | 
C1CCC(C(CC2CCCCN2)C2CCCCC2)CC1 (centres undefined) | inactive | 
O[C@@H](CNC[C@H](O)[C@H]1CCc2cc(F)ccc2O1)[C@@H]1CCc2cc(F)ccc2O1 | inactive | 
CCCN[C@H]1CCc2nc(N)sc2C1 | inactive | 

Compound | outcome | activity change, negative = inhibition
CNCC[C@H](Oc1cccc2ccccc12)c1cccs1 | inactive | 
CCn1cc(C(=O)O)c(=O)c2cc(F)c(N3CCN(C)CC3)cc21 | inactive | 
O=C(O)c1cccnc1 | inactive | 
CCOC(=O)[C@H](CCc1ccccc1)N[C@H]1CCc2ccccc2N(CC(=O)O)C1=O | inactive | 
O=S(=O)(c1cccc2cnccc12)N1CCCNCC1 | inactive | 
N[C@@H](C(=O)N[C@@H]1C(=O)N2C(C(=O)O)=C(Cl)CS[C@H]12)c1ccccc1 |  | 10.7% [at 11.5 µM]
CN1CCN(c2c(F)cc3c(=O)c(C(=O)O)cn(CCF)c3c2F)CC1 | inactive | 
CCCOc1ccc(C(=O)OCCN(CC)CC)cc1N | inactive | 
Cc1cccc(N(C)C(=S)Oc2ccc3ccccc3c2)c1 | inactive | 
Clc1ccccc1CN1CCc2sccc2C1 | inactive | 
COC(c1ccccc1)(c1ccccc1)[C@H](Oc1nc(C)cc(C)n1)C(=O)O | inactive | 
CN1CCCC(n2nc(Cc3ccc(Cl)cc3)c3ccccc3c2=O)CC1 (centres undefined) | inactive | 
Cc1noc(NS(=O)(=O)c2ccc(N)cc2)c1C | inactive | 
C[C@]12C=CC(=O)C=C1CC[C@@H]1[C@@H]2C(=O)C[C@@]2(C)[C@H]1CC[C@]2(O)C(=O)CO | inactive | 
COc1ccc2cc3[n+](cc2c1OC)CCc1cc2c(cc1-3)OCO2 | inactive | 
O=S(=O)(O)CCS | inactive | 

Tested on: not listed separately
Assay: Primary qHTS for inhibitors of La Crosse Virus (LACV) - induced cell death in SH-SY5Y cells (AID 1508616); also: potency is read from the fitted curve at half-maximal effect;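 as to activity change: top concentration of the series differs between compounds; higher means more rescue of cells from virus-induced death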
Settings: SH-SY5Y LACV cytopathicity rescue, ATP luminescence, 6 d; series mostly up to 4.29 µM
In short: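 SH-SY5Y, 6000 cells/well; cpd via pin tool in DMSO; LACV 0.01 MOI; 6 d 37C 5% CO2; ATPLite, 5 min RT; luminescence normalized to ±virus DMSO controls.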

Compound | Potency | activity change
CCOC(=O)[C@H](CCc1ccccc1)N[C@H]1CS[C@H](c2cccs2)CN(CC(=O)O)C1=O | inactive | 
CC(C)OC(=O)OCOP(=O)(CO[C@H](C)Cn1cnc2c(N)ncnc21)OCOC(=O)OC(C)C | inactive | 
COc1nc(N)nc2c1ncn2[C@@H]1O[C@H](CO)[C@@H](O)[C@@H]1O | inactive | 
COc1ccc(C(=O)CC(=O)c2ccc(C(C)(C)C)cc2)cc1 | inactive | 
Cc1cccc(Nc2ccncc2S(=O)(=O)NC(=O)NC(C)C)c1 | inactive | 
Cc1ncc([N+](=O)[O-])n1CCO | inactive | 
CC1=CC(=O)c2ccccc2C1=O | inactive | 
COC(=O)Nc1nc2ccc(Sc3ccccc3)cc2[nH]1 | 199 nM (active) | 
COc1cc(NS(=O)(=O)c2ccc(N)cc2)nc(OC)n1 | inactive | 
COc1cnc(NS(=O)(=O)c2ccc(N)cc2)nc1 | inactive | 
Cn1c(=O)c2c(ncn2CC(O)CO)n(C)c1=O (centres undefined) | inactive | 
CNNCc1ccc(C(=O)NC(C)C)cc1 | inactive | 
COC(=O)Nc1nc2ccc(S(=O)c3ccccc3)cc2[nH]1 (centres undefined) | 355 nM (active) | 
CO[C@@]12[C@H](COC(N)=O)C3=C(C(=O)C(C)=C(N)C3=O)N1C[C@@H]1N[C@@H]12 | inactive | 
C1CCC(C(CC2CCCCN2)C2CCCCC2)CC1 (centres undefined) | inactive | 
O[C@@H](CNC[C@H](O)[C@H]1CCc2cc(F)ccc2O1)[C@@H]1CCc2cc(F)ccc2O1 | inactive | 
CCCN[C@H]1CCc2nc(N)sc2C1 | inactive | 

Compound | Potency | activity change
CCn1cc(C(=O)O)c(=O)c2cc(F)c(N3CCN(C)CC3)cc21 | inactive | 
CCOC(=O)[C@H](CCc1ccccc1)N[C@H]1CCc2ccccc2N(CC(=O)O)C1=O | inactive | 
O=S(=O)(c1cccc2cnccc12)N1CCCNCC1 | inactive | 
N[C@@H](C(=O)N[C@@H]1C(=O)N2C(C(=O)O)=C(Cl)CS[C@H]12)c1ccccc1 |  | -11.4% [at 0.858 µM]
CN1CCN(c2c(F)cc3c(=O)c(C(=O)O)cn(CCF)c3c2F)CC1 | inactive | 
CCCOc1ccc(C(=O)OCCN(CC)CC)cc1N | inactive | 
COc1ccc2c(c1)c(CC(=O)OCC(=O)O)c(C)n2C(=O)c1ccc(Cl)cc1 | inactive | 
CC(=O)[C@H]1CC[C@H]2[C@@H]3CCC4=CC(=O)CC[C@]4(C)[C@H]3CC[C@]12C | inactive | 
Cc1cccc(N(C)C(=S)Oc2ccc3ccccc3c2)c1 | inactive | 
N[C@@H](Cc1ccc(O)c(O)c1)C(=O)O | inactive | 
COC(c1ccccc1)(c1ccccc1)[C@H](Oc1nc(C)cc(C)n1)C(=O)O | inactive | 
NC(=O)N1c2ccccc2CC(=O)c2ccccc21 | inactive | 
CN1CCCC(n2nc(Cc3ccc(Cl)cc3)c3ccccc3c2=O)CC1 (centres undefined) | inactive | 
Cc1noc(NS(=O)(=O)c2ccc(N)cc2)c1C | inactive | 
C[C@]12C=CC(=O)C=C1CC[C@@H]1[C@@H]2C(=O)C[C@@]2(C)[C@H]1CC[C@]2(O)C(=O)CO | inactive | 
COc1ccc2cc3[n+](cc2c1OC)CCc1cc2c(cc1-3)OCO2 | inactive | 
O=S(=O)(O)CCS | inactive | 
